In PubChem BioAssay (NCATS):
Results filed as inconclusive are left out. Active and inactive are the calls of the source. Unless noted, calls come from the whole dose curve; as a rule, active = well fitted curve in the direction sought with a large enough effect; inconclusive = small, poorly fitted or top-dose-only effect, or another doubt; inactive = no such curve, though single readings can be large; an effect the other way counts as inactive or inconclusive.

Legend:
[1] = Cell Viability - LYMP2-018 (AID 985); note: nearly all actives have a fitted effect of over 50% in size; note: potency is the fitted concentration of half-maximal effect
Procedure, shortened: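 Viability read as CellTiter-Glo luminescence (cellular ATP) after 24 hr compound exposure at 37 C of 2500 LYMP2-018 lymphoblastoid cells/well, pre-plated 5 hr. Hill-equation modelling gave AC50.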

[2] = Cell Viability - LYMP2-020 (AID 986); note: nearly all actives have a fitted effect of over 55% in size; note: potency is the fitted concentration of half-maximal effect
Procedure, shortened: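 Cytotoxicity in qHTS format: luminescent ATP readout from CellTiter-Glo after 24 h compound exposure at 37 C in complete medium. LYMP2-020 lymphoblastoid cells were seeded at 2500/well; concentration-response data fitted to the Hill equation for AC50.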

[3] = Cell Viability - LYMP2-022 (AID 987); note: nearly all actives have a fitted effect of over 55% in size; note: potency is the fitted concentration of half-maximal effect
Procedure, shortened: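 Cytotoxicity read as decreased cellular ATP (CellTiter-Glo luminescence, 30 min room temperature) after 24 hours compound exposure of 2500 lymphoblastoid LYMP2-022 cells/well at 37 C. Concentration-response data fitted with standard Hill equation for AC50.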

[4] = Cell Viability - LYMP2-024 (AID 988); note: nearly all actives have a fitted effect of over 60% in size; note: potency is the fitted concentration of half-maximal effect
Procedure, shortened: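 Cytotoxicity was taken as a decrease in ATP (CellTiter-Glo luminescence) after 24 hr compound exposure at 37 C of LYMP2-024 lymphoblastoid cells, 2500 cells/well. Concentration-response data were fitted to the Hill equation to give AC50.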

[5] = Cell Viability - LYMP2-026 (AID 989); note: nearly all actives have a fitted effect of over 50% in size; note: potency is the fitted concentration of half-maximal effect
Procedure, shortened: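 Cytotoxicity read as ATP-dependent luminescence (CellTiter-Glo, 30 min room temperature) after 24 h compound treatment at 37 C. LYMP2-026 lymphoblastoid line seeded at 2500 cells/well; AC50 derived by standard Hill equation.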

[6] = Cell Viability - LYMP1-002 - Assay at 24 hr (AID 993); note: potency is the fitted concentration of half-maximal effect
Procedure, shortened: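 qHTS cytotoxicity at 24 h: CellTiter-Glo ATP luminescence in lymphoblastoid line LYMP1-002 incubated with compound at 37 °C. Concentration-response modeled with the Hill equation for AC50; tetraoctylammonium bromide served as positive control.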

[7] = Cell Viability - LYMP1-002 - Assay at 40 hr (AID 994); note: nearly all actives have a fitted effect of over 60% in size; note: potency is the fitted concentration of half-maximal effect
Procedure, shortened: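 Cytotoxicity was read as loss of cellular ATP (CellTiter-Glo luminescence) after 40 hr compound exposure at 37 C of 2500 LYMP1-002 lymphoblastoid cells per well. Concentration-response data were fitted with the standard Hill equation to give AC50.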

[8] = biological target: Alpha-galactosidase A (Homo sapiens) (UniProt P06280); assay: Counterscreen for Glucocerebrosidase Inhibitors: qHTS Assay for Human alpha-Galactosidase at pH 4.5 (AID 992); note: 0% is about no effect
Procedure, shortened: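 Citrate buffer pH 4.5, Tween-20 0.005%. Enzyme 2 nM, substrate 80 uM, 20 min RT. Stop pH 10. Fluorescence Ex 365/Em 440. AC50 by Hill fit.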

[9] = biological target: alpha-glucosidase (Oryza sativa, rice) (UniProt Q653V4); assay: Counterscreen for Glucocerebrosidase Inhibitors: qHTS Assay for Rice alpha-Glucosidase at pH 5.0 (AID 997);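 note: 0% = full activity with enzyme and -100% = basal without enzyme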
Procedure, shortened: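 Endpoint fluorogenic assay at pH 5.0: compounds (0.7 nM to 77 uM) titrated against 4 nM rice enzyme and 400 uM 4-MU-alpha-glucoside for 20 min at room temperature; NaOH/glycine stop, read ex 365/em 440 nm, Hill-fitted AC50.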

[10] = biological target: DNA repair nuclease/redox regulator APEX1 (Homo sapiens) (UniProt P27695); assay: qHTS Validation Assay for Inhibitors of the Human Apurinic/apyrimidinic Endonuclease 1 (APE1) (AID 1705;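 note: TAMRA fluorescence gain over two minutes as APE1 cuts a quenched THF abasic duplex; % is set by controls: 0 for no effect and ±100 for the full control effect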)
Procedure, shortened: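 Substrate: 50 nM final fluorophore/quencher THF-abasic duplex. Enzyme preincubated with compounds 15 min, RT. Progress derived from fluorescence difference, third minus first kinetic read.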

[11] = Counterscreen for APE1 Inhibitors: Fluorescent Dye Displacement Validation Assay (AID 1707);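 note: plate controls were ThO with dsDNA and no compound for no effect and ThO without dsDNA for full effect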
Procedure, shortened: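 Signal: ThO fluorescence (ex 480 nm/em 540 nm) on binding 50 nM dsDNA; displacement by test compound reduces it. Conditions: 250 nM dye, 50 mM Tris-HCl pH7.5, 2 mM MgCl2, 50mM NaCl, 0.01% Tween-20.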

[12] = biological target: Endonuclease 4 (Escherichia coli (strain K12)) (UniProt P0A6C1); assay: Counterscreen for APE1 Inhibitors: qHTS Validation Assay for Inhibitors of Endonuclease IV (AID 1708); note: % is set by controls: 0 for no effect and ±100 for the full control effect
Procedure, shortened: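 Enzyme (2 nM) + compound, 15 min RT; add 50 nM TAMRA/BHQ-2 THF-site dsDNA; kinetic read ex525/em598, 3 reads/60 s; activity = read 3 − read 1. Buffer Tris pH 7.5, 50 mM NaCl, 2 mM MgCl2, DTT, Tween-20.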

[13] = qHTS for differential inhibitors of proliferation of Plasmodium falciparum line 7G8 (AID 1815);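 note: parasite growth measured after three days of incubation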; note: potency is the fitted concentration of half-maximal effect;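 for activity change, negative = inhibition: plate controls were vehicle wells for no effect and reference inhibitor wells for full effect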
[14] = qHTS for differential inhibitors of proliferation of Plasmodium falciparum line Dd2 (AID 1882); conditions: Potency: Plasmodium falciparum Dd2 proliferation inhibition; note: nearly all actives have a fitted effect of over 65% in size; note: potency is the fitted concentration of half-maximal effect;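 for activity change, negative = inhibition: plate controls were DMSO vehicle for no effect and 0.29 µM artemisinin for full effect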
Procedure, shortened: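 SYBR Green DNA fluorescence (ex 485, em 535 nm) after overnight lysis quantifies parasite growth; compound exposure lasted 72 h at 37 C on infected red cells at 2.5% hematocrit, 0.3% parasitemia (final). Artemisinin 0.29 uM and vehicle wells define normalization.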

[15] = qHTS Assay for Lipid Storage Modulators (AID 1519; calls by dose curve; for activity change, negative = inhibition: % is set by controls: 0 for no effect and ±100 for the full control effect); conditions: Drosophila S3 cells, BODIPY lipid droplet/cell ratio, laser cytometry, cells loaded with oleic acid
Procedure, shortened: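 Cells seeded at 5,000 per well were treated with compounds over a concentration series and loaded with oleic acid (400 uM, as added). Lipid droplet fluorescence (488 nm excitation, 500-530 nm channel) was read by laser-scanning cytometry and normalized to 20 uM Triacsin C.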

[16] = qHTS for differential inhibitors of proliferation of Plasmodium falciparum line GB4 (AID 1816); conditions: Potency: Plasmodium falciparum GB4 proliferation inhibition;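 note: parasite growth measured after 72 h incubation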; note: potency is the fitted concentration of half-maximal effect;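 for activity change, negative = inhibition: 0% = vehicle DMSO and -100% = reference inhibitor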
[17] = qHTS for differential inhibitors of proliferation of Plasmodium falciparum line 3D7 (AID 1876); note: potency is the fitted concentration of half-maximal effect
[18] = qHTS for differential inhibitors of proliferation of Plasmodium falciparum line D10 (AID 1877);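 note: parasites grown with compound for 72 h before DNA staining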; note: potency is the fitted concentration of half-maximal effect;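 for activity change, negative = inhibition: plate controls were vehicle wells for no effect and reference inhibitor wells for full effect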
[19] = qHTS for differential inhibitors of proliferation of Plasmodium falciparum line W2 (AID 1883); conditions: Potency: Plasmodium falciparum W2 proliferation inhibition;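 note: parasites grown with compound for 72 h before lysis and staining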; note: potency is the fitted concentration of half-maximal effect;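 for activity change, negative = inhibition: 0% = vehicle wells and -100% = control inhibitor wells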
[20] = measured here: cell count channel max response
[21] = measured here: lipid channel max response

Alpha-galactosidase A (Homo sapiens), sequence (P06280 whole entry, looked up): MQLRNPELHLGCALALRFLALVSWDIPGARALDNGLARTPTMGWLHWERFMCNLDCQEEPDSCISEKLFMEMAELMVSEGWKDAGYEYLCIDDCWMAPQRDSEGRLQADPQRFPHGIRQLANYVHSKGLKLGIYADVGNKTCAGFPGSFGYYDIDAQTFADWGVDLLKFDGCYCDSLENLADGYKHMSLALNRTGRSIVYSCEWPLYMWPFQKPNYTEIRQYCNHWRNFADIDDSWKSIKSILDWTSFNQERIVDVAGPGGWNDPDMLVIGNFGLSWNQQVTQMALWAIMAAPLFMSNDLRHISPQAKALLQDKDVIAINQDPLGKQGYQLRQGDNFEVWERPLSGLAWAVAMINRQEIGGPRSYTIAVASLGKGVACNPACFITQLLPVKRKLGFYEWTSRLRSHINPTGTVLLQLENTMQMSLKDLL
DNA repair nuclease/redox regulator APEX1 (Homo sapiens), sequence (P27695 whole entry, looked up): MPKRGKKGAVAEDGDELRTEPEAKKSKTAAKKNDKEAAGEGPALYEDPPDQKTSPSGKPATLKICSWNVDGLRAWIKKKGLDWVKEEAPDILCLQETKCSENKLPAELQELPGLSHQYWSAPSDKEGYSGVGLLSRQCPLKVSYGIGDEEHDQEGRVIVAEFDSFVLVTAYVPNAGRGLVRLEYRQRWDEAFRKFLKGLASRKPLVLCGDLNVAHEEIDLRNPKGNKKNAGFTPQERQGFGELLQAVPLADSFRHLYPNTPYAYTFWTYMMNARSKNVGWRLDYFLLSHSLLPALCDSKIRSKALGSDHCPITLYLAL

O=C(O)CCCCC(=O)O
inactive: Potency [1] | Potency [2] | Potency [3] | Potency [4] | Potency [5] | Potency [6] | Potency [7]

CC(O)C(=O)O (stereo not drawn)
inactive: Potency [1] | Potency [2] | Potency [3] | Potency [4] | Potency [5] | Potency [6] | Potency [7]

C[C@]12CC[C@@H]3c4ccc(O)cc4CC[C@H]3[C@@H]1CC[C@@H]2O
inactive: Potency [2] | Potency [3] | Potency [4] | Potency [5] | outcome [8] | Potency [6] | Potency [7] | outcome [9] | Potency [10] | outcome [11] | outcome [12] | Potency [13] | Potency [14]

COc1cccc2c1C(=O)c1c(O)c3c(c(O)c1C2=O)C[C@@](O)(C(=O)CO)C[C@@H]3O[C@H]1C[C@H](N)[C@H](O)[C@H](C)O1
active: Potency [1] 0.158 µM | Potency [2] 0.316 µM | Potency [3] 0.251 µM | Potency [4] 0.199 µM | Potency [5] 0.501 µM | Potency [6] 1 µM | Potency [7] 0.794 µM

COc1cc(NS(C)(=O)=O)ccc1Nc1c2ccccc2nc2ccccc12
-18.5%: max response [15, 20]
-18.7%: max response [15, 21]
inactive: outcome [8] | outcome [9] | activity change, negative = inhibition ([15]; at 57.5 µM (top of the series)) 0.361%
active: Potency [13] 1 µM | Potency [16] 0.891 µM | Potency [17] 0.891 µM | Potency [18] 1.41 µM | Potency [14] 2.51 µM | Potency [19] 1 µM

CC(C)(C)CC(C)(C)c1ccc(OCCOCC[N+](C)(C)Cc2ccccc2)cc1
active: Potency [1] 25.1 µM | Potency [2] 25.1 µM | Potency [3] 15.8 µM | Potency [4] 31.6 µM | Potency [5] 31.6 µM | Potency [6] 50.1 µM | Potency [7] 39.8 µM

COC1=CC(=O)C[C@@H](C)[C@]12Oc1c(Cl)c(OC)cc(OC)c1C2=O
inactive: Potency [1] | Potency [2] | Potency [3] | Potency [4] | Potency [5] | Potency [6] | activity change, negative = inhibition ([15]; at 57.5 µM (top of the series)) 14.1%
22.2%: max response [15, 21]
4.54%: max response [15, 20]

COc1cccc2c1C(=O)c1c(O)c3c(c(O)c1C2=O)C[C@@](O)(C(C)=O)C[C@@H]3O[C@H]1C[C@H](N)[C@H](O)[C@H](C)O1
active: Potency [1] 0.158 µM | Potency [2] 0.501 µM | Potency [3] 0.1 µM | Potency [4] 0.126 µM | Potency [6] 0.794 µM | Potency [7] 1 µM

CN1[C@@H]2CC[C@H]1CC(OC(=O)c1c[nH]c3ccccc13)C2 (stereo partly drawn)
inactive: outcome [8] | outcome [9]

O=C1OC(c2ccc(O)cc2)(c2ccc(O)cc2)c2ccccc21
inactive: Potency [1] | Potency [2] | Potency [3] | Potency [4] | Potency [5] | Potency [6] | Potency [7]

N[C@H](CO)C(=O)O
inactive: Potency [10] | outcome [11] | outcome [12] | Potency [13] | Potency [16] | Potency [17] | Potency [18] | Potency [14] | Potency [19]

O=c1ccc2ccccc2o1
inactive: Potency [1] | Potency [2] | Potency [3] | Potency [4] | Potency [5] | Potency [6] | Potency [7]

O=C1CCC(c2ccc(-n3ccnc3)cc2)=NN1
inactive: outcome [8] | outcome [9] | Potency [10] | outcome [11] | outcome [12] | Potency [13] | Potency [16] | Potency [17] | Potency [18] | Potency [14] | Potency [19]

CC(=O)Oc1ccc(C(c2ccc(OC(C)=O)cc2)c2ccccn2)cc1
inactive: Potency [1] | Potency [2] | Potency [3] | Potency [4] | Potency [5] | Potency [6] | Potency [7] | activity change, negative = inhibition ([15]; at 25.7 µM (top of the series)) -1.79%
-13.8%: max response [15, 20]
-14.3%: max response [15, 21]
